The list is not random: actives were taken first. Their share in the collection is about 19%.
TDP1 cell noCPT: qHTS for Inhibitors of human tyrosyl-DNA phosphodiesterase 1 (TDP1): qHTS in cells in absence of CPT | DT40 Tdp1-/- hTDP1 cells, no CPT, ATP luminescence, 48 h | Potency, µM (top dose mostly 46.2 µM), most hits filed as inhibitors | 420,000 compounds, 15% hits | AID 686978, 2013; further: nearly all actives have a fitted effect of over 55% in size
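Chicken DT40 Tdp1-/- cells complemented with human TDP1, screened without camptothecin (DMSO vehicle only), 400 cells/well. Compounds pin-transferred, cells incubated at 37 °C for at least 48 hr. Growth read as ATP-dependent luminescence (CellTiter-Glo, 30 min at RT).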
ELG1 DNA repair: qHTS screen for small molecules that inhibit ELG1-dependent DNA repair in human embryonic kidney (HEK293T) cells expressing luciferase-tagged ELG1; HEK293T ELG1-luciferase reporter, luminescence, 16 h; DNA damage induced by 5-fluorouridine; Potency, µM (highest dose often 46.1 µM), hits mostly inhibitors; 330,000 compounds, 2.3% hits; further: nearly all actives have a fitted effect of over 55% in size
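Cells (2,000 per well) received 5-fluorouridine plus test compound or DMSO and were incubated 16 hr at 37 °C, 5% CO2. Luciferase activity was read by luminescence 30 min after ONE-Glo addition; signal suppression marked inhibition of damage-induced ELG1 function.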
DT40 TDP1 CPT: qHTS for Inhibitors of human tyrosyl-DNA phosphodiesterase 1 (TDP1): qHTS in cells in presence of CPT | Potency, µM (titrated, usually from 46.2 µM), actives largely listed as inhibitors | 420,000 compounds, 12% hits | chicken DT40 Tdp1-/-;hTDP1 cells + 20 nM CPT, ATP luminescence, 48 h; further: nearly all actives have a fitted effect of over 55% in size
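Cell growth measured by CellTiter-Glo luminescence after a minimum 48 h, 37 C compound exposure with 20 nM CPT in Tdp1-knockout DT40 cells stably expressing hTDP1, seeded 400/well; qHTS titration format.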
IL1B secr inh: qHTS for Inhibitors of Inflammasome Signaling: IL-1-beta AlphaLISA Primary Screen; THP-1 LPS/ATP IL-1B secretion, AlphaLISA, 16 h; hits give low values; activity change, % at 57.5 µM; 360,000 compounds, 4.7% hits; AID 743279, 2014; in the data active means activity change below about -50%; inconclusive means mostly about -30% to -49%
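Secreted IL-1B measured by AlphaLISA bead assay after 16 h compound exposure of THP-1 cells; compounds (final up to 57.5 uM) added 1 h before LPS (250 ng/mL) and ATP (1.25 mM) stimulation; lower signal means less secretion.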
HT1080-NT tox: qHTS for induction of synthetic lethality in tumor cells producing 2HG: qHTS for the HT-1080-NT fibrosarcoma cell line; HT-1080-NT fibrosarcoma viability, CellTiter-Glo ATP luminescence, 48 h; Potency, µM (series often up to 46.1 µM), actives largely listed as cytotoxic; 360,000 compounds, 1.6% hits;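 further: NT is the 2HG producing partner of a matched IDH1 knockdown line; nearly all actives have a fitted effect of over 55% in size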
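Fibrosarcoma NT cells, 750 per well in 5% FBS RPMI, were exposed to compound for 48 hours. Viability: CellTiter-Glo luminescence.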
HT1080 IDH1KD tx: qHTS for induction of synthetic lethality in tumor cells producing 2HG: qHTS for the HT-1080-IDH1KD cell line. Potency, µM (series often up to 46.1 µM), actives largely listed as cytotoxic. AID 686971, 2013. HT-1080 IDH1 knockdown viability, ATP luminescence, 48 h. 360,000 compounds, 2% hits
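CellTiter-Glo luminescence after 48 h compound exposure at 37 degrees C of IDH1-knockdown HT-1080 cells in 5% FBS RPMI. %Activity scaled between DMSO wells and cell-free media wells, with curves fitted and assigned curve classes.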
A number is an active result; [ ] = another dose, or the depositor's remark. Unless noted, the call rests on the fitted dose curve; in most records, active means well fitted curve in the direction sought with a large enough effect; inconclusive means small, poorly fitted or top-dose-only effect, or another doubt; inactive means no such curve, though single readings can be large; an effect the other way counts as inactive or inconclusive.

How did O=C1Nc2ccccc2/C1=N/N=C/c1cccc(O)c1 do in these assays?
TDP1 cell noCPT: inconclusive; ELG1 DNA repair: inactive; DT40 TDP1 CPT: inactive; IL1B secr inh: inactive; HT1080-NT tox: inactive; HT1080 IDH1KD tx: inactive

Results for Cc1cc(/C=C2\SC(=S)N(C)C2=O)c(C)n1-c1cccc(O)c1 ?
TDP1 cell noCPT: inconclusive; ELG1 DNA repair: inconclusive; DT40 TDP1 CPT: 23µM; IL1B secr inh: inactive; HT1080-NT tox: inactive; HT1080 IDH1KD tx: inactive

How did CN1CCN/C1=C(/C(Cl)=C(Cl)Cl)[N+](=O)[O-] do in these assays?
TDP1 cell noCPT: 23.1µM; ELG1 DNA repair: inactive; DT40 TDP1 CPT: 11.6µM; IL1B secr inh: inactive; HT1080-NT tox: inactive; HT1080 IDH1KD tx: inactive

How did CCOc1ccc2nc(NC(=O)c3nc(SCc4ccc(C)cc4)ncc3Cl)sc2c1 do in these assays?
TDP1 cell noCPT: inactive; DT40 TDP1 CPT: inactive

Results for CCc1cccc(NC(=O)C2CCN(S(=O)(=O)c3cccc(-c4noc(C)n4)c3)CC2)c1 ?
TDP1 cell noCPT: 21µM; DT40 TDP1 CPT: inconclusive

How did Cc1ccc(S(=O)(=O)c2nnn3c2nc(N2CCCC(C)C2)c2cc(Cl)ccc23)cc1C (stereo unspecified) do in these assays?
TDP1 cell noCPT: inactive; DT40 TDP1 CPT: inactive

How did Cc1occc1-c1nnc(SCC(=O)Nc2ccccc2-c2ccccc2)n1C do in these assays?
TDP1 cell noCPT: 16µM; ELG1 DNA repair: inconclusive; DT40 TDP1 CPT: inconclusive; IL1B secr inh: inactive; HT1080-NT tox: inactive; HT1080 IDH1KD tx: inactive

How did CC(C)CN(C(=O)CN1C(=O)NC(c2ccccc2)(c2ccccc2)C1=O)C1CCS(=O)(=O)C1 (stereo unspecified) do in these assays?
TDP1 cell noCPT: inactive; ELG1 DNA repair: inactive; DT40 TDP1 CPT: inactive; IL1B secr inh: inactive; HT1080-NT tox: inactive; HT1080 IDH1KD tx: inactive

What do the screens show for `Cc1ccc(-n2cc(-c3ccc([N+](=O)[O-])cc3)[nH]c2=S)c(C)c1`?
TDP1 cell noCPT: 16µM; ELG1 DNA repair: inactive; DT40 TDP1 CPT: 16µM; IL1B secr inh: inactive; HT1080-NT tox: inactive; HT1080 IDH1KD tx: inactive

What do the screens show for `CCOC(=O)CC1(NC(=O)C2CCC(=O)N(CCc3ccccc3)C2)CCCCC1` (stereo unspecified)?
TDP1 cell noCPT: inactive; ELG1 DNA repair: inconclusive; DT40 TDP1 CPT: inactive; IL1B secr inh: inactive; HT1080-NT tox: inactive; HT1080 IDH1KD tx: inactive

What do the screens show for `CCCCn1c(CN2CCN(c3cccc(Cl)c3)CC2)nc2c1c(=O)n(C)c(=O)n2C`?
TDP1 cell noCPT: 6.5µM; ELG1 DNA repair: inconclusive; DT40 TDP1 CPT: 7.3µM; IL1B secr inh: inactive; HT1080-NT tox: inactive; HT1080 IDH1KD tx: inactive

How did N#CC1C=Cc2ccccc2N1C(=O)c1ccccc1 (stereo unspecified) do in these assays?
TDP1 cell noCPT: inactive; ELG1 DNA repair: inactive; DT40 TDP1 CPT: inactive; IL1B secr inh: inactive; HT1080-NT tox: inactive; HT1080 IDH1KD tx: inconclusive

What do the screens show for `CSC(=S)NCc1cccnc1`?
TDP1 cell noCPT: 3.3µM; ELG1 DNA repair: inactive; DT40 TDP1 CPT: 2.9µM; IL1B secr inh: -63; HT1080-NT tox: inconclusive; HT1080 IDH1KD tx: inconclusive

How did OCC1CCCCN1C(=S)Nc1cccc(Cl)c1 (stereo unspecified) do in these assays?
TDP1 cell noCPT: inactive; ELG1 DNA repair: inactive; DT40 TDP1 CPT: inactive; IL1B secr inh: inactive; HT1080-NT tox: inactive; HT1080 IDH1KD tx: inactive

How did CCCCCn1c(CCNC(=O)c2cccc(C)c2)nc2ccccc21 do in these assays?
TDP1 cell noCPT: 18µM; DT40 TDP1 CPT: 21µM
